GluA2 TARP mod – modulates AMPAR-stargazin complexes; calls only at 30 µM; HEK293 GluA2+stargazin, membrane potential dye (FDSS), glutamate EC50; hits were called plate by plate, in both directions; 3.5% of 40,000 active; O88602+P19491;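 active = any of four per-well response measures lying three or more SD from its plate-wide compound average, in either direction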
GIRK2 activator – Activates human GIRK2-containing potassium channels; activation (% efficacy), % for hits at 37.5 µM; P48051; HEK293 GIRK2/NPY4 cells, thallium flux fluorescence; 34,000 tested, under 10 active;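 active = primary screen hit, no activity in plain HEK293 cells, and in GIRK2-only cells above 5% efficacy rising with concentration; inactive = the rest, including fluorescent compounds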;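 note: efficacy is normalized control-subtracted fluorescence 15 s after thallium addition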
Calls only; – = inactive; · = no result shown; + = active, no number; ! = a repeat was not active. The sample as a whole holds a higher share of hits than the screen did.

SMILES	GluA2 TARP mod	GIRK2 activator
Cc1ccc(CNC(=O)CSc2nnc(-c3ccncc3)o2)cc1	–	–
CCOc1ccc(/C=C/C(=O)Nc2ccc(OC)cc2OC)cc1	–	·
Cc1ccc(S(=O)(=O)N2CCC(C(=O)Nc3cccc4c3C(=O)N(C)C4=O)CC2)cc1	–	–
O=C(Nc1onc2c1CSC2)c1cccc(-n2cnnn2)c1	–	–
O=S(=O)(N1CCOCC1)n1nnc2ccccc21	–	–
Cc1ccc(C(CNC(=O)NC2CCCCC2)N2CCOCC2)cc1 (stereo unspecified)	+	–
C=CCN1C(=O)/C(=C\C=C2/SCCN2C)SC1=S	+	·
O=C(Nc1nc(C(=O)N2CCc3ccccc3C2)co1)c1ccco1	+	–
COC(=O)c1sccc1S(=O)(=O)N1CCN(c2ccccc2F)CC1	+	·
CCCn1c(-c2ccc(OC)cc2)nc2c(c(=O)c3ccccc3n2C)c1=O	–	·
COc1ccccc1-c1nc(COC(=O)c2nnn(-c3ccc(C)cc3)c2C)c(C)o1	–	·
CCOc1ccc(-c2ccc(OCCNS(=O)(=O)CC)nn2)cc1	–	–
O=S(=O)(c1ccccc1)N1CCN(c2ccc(Nc3ccncc3)nn2)CC1	–	–
Cc1cc(C)n(CCNC(=O)c2ccc(N3CCCC3)nn2)n1	–	–
O=C1S/C(=C\c2cccc([N+](=O)[O-])c2)C(=O)N1c1ccc(F)cc1	+	–
COc1cc(NC(=O)Nc2nc(-c3cc4ccccc4o3)cs2)cc(OC)c1OC	–	–
C#CCn1c(C2CC(=O)N(C(C)(C)C)C2)nc2ccccc21 (stereo unspecified)	–	·
COc1ccc(CCNC(=O)C(=O)c2cn(CC(=O)N3CCOCC3)c3ccccc23)cc1	+	·
NC(=O)CSc1nc(-c2ccccc2)c(NC(=O)c2ccccc2Cl)s1	–	–
COc1ccc(-n2nnnc2SC(C)C(=O)Nc2ccccc2OC)cc1 (stereo unspecified)	+	·
CC(C)c1nnc(C2CCN(C(=O)CCSc3ccccc3)CC2)o1	–	–
O=C(Nc1cccc([N+](=O)[O-])c1)c1ccno1	–	–
CCOc1ccc(-n2nnnc2SC(C)C(=O)Nc2cccc(OC)c2)cc1 (stereo unspecified)	+	·
CCn1c(C2CC(=O)N(C(C)(C)C)C2)nc2ccccc21 (stereo unspecified)	–	·
O=C(Cn1c(=O)c(CNc2ccccc2)cc2cc3c(cc21)OCCO3)Nc1ccc2c(c1)OCCO2	–	–
SMILES	GluA2 TARP mod	GIRK2 activator
CCOC(=O)c1ccc(N2C(=S)N(c3ccccc3)C3CS(=O)(=O)CC32)cc1 (stereo unspecified)	–	–
COc1ccc(CNC(=O)N2CCN(Cc3nc(-c4cccs4)cs3)CC2)cc1	–	–
CC(C)Sc1ccc(CC(=O)N2CCC(c3nnc(C(C)C)o3)CC2)cc1	+	–
O=C(Nc1nnc(-c2ccc(Br)s2)o1)c1ccc(Cl)s1	+	–
CCCc1c(C(=O)NC2CCCCC2)nnn1-c1ccccc1	+	–
O=C(COc1ncccn1)N1CCN(c2ccc(Nc3ccccn3)nn2)CC1	+	–
Cc1ccccc1C(=O)NCCOc1ccc2nnc(-c3ccccc3)n2n1	–	–
COc1cc(/C=C/C(=O)NCCc2ccsc2)cc(OC)c1OC	–	–
CCOC(=O)c1ccc2nc(C)cc(Nc3cccc([N+](=O)[O-])c3)c2c1	+	·
CSc1nn(CC(=O)Nc2c(C)cccc2C)c(N)c1S(C)(=O)=O	+	–
O=c1c2c3c(sc2ncn1/N=C/c1cccnc1)CCC3	+	·
CN1C(=O)c2ccc(NC(=O)c3ccno3)cc2C1=O	+	·
Cc1ccnc(NC(=O)c2sc3nc(-c4ccccc4)cn3c2C)c1	–	–
CCOC(=O)CCC(=O)Nc1cccc(-c2cnc3n2CCC3)c1	+	–
CN(Cc1ccccc1)C(=O)c1ccc2c(=O)n(Cc3ccccc3Cl)c(=S)[nH]c2c1	–	–
CCn1nccc1C(=O)Nc1ccc2c(c1)OCCO2	–	–
O=C(NCCS(=O)(=O)N1CCN(Cc2ccccc2)CC1)C1CCCC1	–	–
COc1ccccc1N1CC(c2nc3ccccc3n2CC(O)COc2ccccc2Cl)CC1=O (stereo unspecified)	–	–
COc1ccc(Cl)cc1S(=O)(=O)N1CCCCCC1	+	·
O=S(=O)(NCC#CCN1CCc2ccccc2C1)c1ccc2c(c1)OCCO2	–	–
O=C(Cn1nc(S(=O)(=O)c2ccccc2)ccc1=O)Nc1ccccc1F	–	–
Cc1nc(Nc2ccc(NC(=O)c3ccccc3C(F)(F)F)cc2)cc(-n2cccn2)n1	–	–
O=C(Cn1cnc(-c2cccs2)cc1=O)Nc1ccccc1Cl	–	–
CC(C)S(=O)(=O)c1ccc(C(=O)Nc2nc(-c3ccc(Cl)s3)cs2)cc1	–	·
O=C(Nc1ccc(Nc2ccccc2)cc1)c1ccoc1	+	–
SMILES	GluA2 TARP mod	GIRK2 activator
Cn1nccc1C(=O)Nc1nc(-c2ccc3c(c2)OCO3)cs1	·	–
COc1ccc(CNC(=O)Nc2ccc3c(c2)CC(=O)N3)cc1OC	–	–
CCOc1ccc(-c2noc(C3CCN(S(=O)(=O)c4cccs4)CC3)n2)cc1	·	–
CCCCc1ccc(NC(=O)CCc2csc(NC(=O)c3ccco3)n2)cc1	–	–
CN1CCOc2ccc(NC(=O)c3ccno3)cc2C1=O	–	–
O=C(c1ccccc1)N1CCCc2cc(NS(=O)(=O)c3ccc(Cl)cc3)ccc21	–	·
O=C(CCCn1nc(-c2ccc(Cl)cc2)ccc1=O)Nc1cc(Cl)ccc1Cl	·	–
Cc1cc(S(=O)(=O)c2cc3cc(Br)ccc3oc2=O)ccc1F	–	·
Cc1ccc(S(=O)(=O)c2ccc(C(=O)N3CCN(Cc4ccccc4)CC3)cn2)cc1C	–	–
Cc1ccc(C)c(Sc2cc(N3CCC(C(=O)NCCN4CCCC4)CC3)ncn2)c1	–	–
CC(O)(CNC(=O)c1cc(Cl)ccc1Cl)c1ccc2c(c1)OCO2 (stereo unspecified)	–	–
COc1cc(/C=C/C(=O)Nc2nncs2)cc(OC)c1OC	+	–
COc1ccc(Br)c(C(=O)Nc2cccc(-c3cnc4n3CCC4)c2)c1	–	–
CCC(=O)NCCOc1ccc(-c2cccs2)nn1	–	–
O=C(N1CCC(c2nnc(-c3ccc(F)cc3)o2)CC1)C1(c2cccs2)CCCC1	+	–
COc1cccc(C(CNC(=O)C2CCCCC2)N2CCOCC2)c1 (stereo unspecified)	+	·
Cc1onc(-c2ccccc2Cl)c1C(=O)N1CCN(Cc2nnnn2-c2ccc(F)c(F)c2)CC1	+	–
Cc1cc(C(=O)Nc2nn(C)c3c2C(c2cccs2)CC(=O)N3)c(C)o1 (stereo unspecified)	–	–
COc1cc(NC(=O)N2CCN(c3ccc(-c4ccco4)nn3)CC2)cc(OC)c1	–	–
O=C(Nc1ccc2c(c1)N(S(=O)(=O)c1ccc(F)cc1)CCC2)c1ccno1	–	–

Screening data: PubChem, several laboratories
